40 compounds from PubChem BioAssay can be followed below.

Results with a measured potency or affinity are listed apart. Active and inactive are the calls of the source. Unless noted, no cut-off is given here; in the data, nearly all actives have IC50 up to about 0.98 µM.

The target of the first assay is Calcium-dependent protein kinase 1 (Plasmodium falciparum (isolate 3D7)) (UniProt P62344). Nature of the assay: PfCDPK1 kinase inhibitors, biochemical, TCAMS library (AID 1159585).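 Note: inhibitors leave more ATP so luminescence rises with inhibition.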 The conditions noted are these: recombinant PfCDPK1, Kinase-Glo ATP depletion luminescence.
Chain of Calcium-dependent protein kinase 1 (Plasmodium falciparum (isolate 3D7)) (P62344 whole entry, looked up): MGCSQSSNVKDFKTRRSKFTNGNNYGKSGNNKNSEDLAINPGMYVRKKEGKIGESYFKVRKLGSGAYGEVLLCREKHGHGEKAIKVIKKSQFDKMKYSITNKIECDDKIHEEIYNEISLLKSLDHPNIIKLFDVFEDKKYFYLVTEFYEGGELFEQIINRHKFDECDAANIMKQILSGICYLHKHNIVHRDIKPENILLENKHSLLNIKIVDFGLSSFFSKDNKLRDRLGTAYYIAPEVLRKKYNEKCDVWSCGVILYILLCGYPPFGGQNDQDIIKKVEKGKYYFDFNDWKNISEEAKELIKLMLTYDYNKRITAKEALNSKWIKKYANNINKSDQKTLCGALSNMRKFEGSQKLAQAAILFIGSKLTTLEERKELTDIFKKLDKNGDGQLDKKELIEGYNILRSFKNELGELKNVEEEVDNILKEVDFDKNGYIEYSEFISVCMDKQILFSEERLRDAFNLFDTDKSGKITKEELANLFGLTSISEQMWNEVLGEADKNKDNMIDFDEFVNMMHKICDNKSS
Take `CN(C)CCc1coc2ccc(C(=O)Nc3ccc(-c4ccc(O)cc4)cc3)cc12`: the result was inactive.

For the compound `CCOc1cc2c(cc1OCC)C(c1ccc(O)c(Cl)c1)NCC2` (stereo not given), the outcome was inactive.

For the compound `CN1CCN(CCCN(Cc2ccc(-c3cccc(CNC4CCCC4)c3)cc2)C(=O)/C=C/c2ccccc2)CC1`, the outcome was inactive.

Take `Cc1cc(Nc2ccc(Cl)cc2)n2nc(C(F)(F)F)nc2n1`: the outcome was inactive.

As to `CCNc1cc(C(=O)N[C@@H](Cc2ccccc2)[C@H](O)CNCC(C)C)cc(N2CCCC2=O)c1`, the outcome was inactive.

As to `COc1ccc(C(=O)N[C@@H](CC(C)C)C(=O)N[C@H](/C=N/NC(=O)c2ccccc2)CCc2ccccc2)cc1OCCN1CCOCC1`, the result was inactive.

On to `Cc1cc(N[C@@H](Cc2ccccc2)C(=O)NCCCOC(C)C)nc(NCC2CCCCC2)n1`, for which the result was inactive.

On to `Cc1nnsc1C(=O)Nc1cccc(-c2ccc(-c3nc4ccc(C(F)(F)F)cc4[nH]3)cc2)c1`, for which the outcome was inactive.

Regarding `CC1(C)N=C(N)N=C(N)N1OCCc1cccc2ccccc12`, the result was inactive.

In the case of `Cc1ccc(Cn2ncc(N3CCNCC3)c(Cl)c2=O)cc1NC(=O)Nc1ccc(-c2ccccc2)cc1`, the result was inactive.

For `Cc1cc(-c2ccc3c(c2)CCN(CCC2CCC(NC(=O)/C=C/c4ccc(F)cc4)CC2)CC3)on1` (stereo not given), the result was inactive.

`COc1cc(OCCCN(C)Cc2ccc(OC)c(OC)c2)ccc1NC(=O)c1cccc2c(=O)c3cccc(F)c3[nH]c12`: the outcome was inactive.

`O=C(Nc1cccc(CN2CCN(C(=O)c3ccccc3)CC2)c1)c1ccco1`: the result was inactive.

In the case of `COc1ccc2c(NN=Cc3ccccc3[N+](=O)[O-])cc(C)nc2c1`, the result was inactive.

As for `Cc1nc(-c2ccc(C#N)cc2)sc1C(=O)NCCCCN1CCC(c2ccc3c(c2OCCO)CCCC3)CC1`, the result was inactive.

On to `Cc1nc2nc(N)nc(N)c2c(C)c1Cc1ccccc1Br`, for which the outcome was inactive.

`COC(=O)c1cccc(CNCc2cccc(-c3cccc(-c4nc5ccc(C(F)(F)F)cc5[nH]4)c3)c2)c1`: the outcome was inactive.

As to `CC(C)(C)CCN1CCC(CNC(=O)c2cc(-c3cccc(Cl)c3)cs2)C1` (stereo not given), the outcome was inactive.

Take `CC(C)(C)c1ccc(S(=O)(=O)Nc2ccccc2N2CCOCC2)cc1`: the result was inactive.

`CC(Cc1ccc(NC(=O)c2ccc(NCCc3ccccc3)cc2)cc1)NCCc1cccc(Cl)c1` (stereo not given): the outcome was inactive.

Take `O=C(Nc1ccccc1Oc1ccccc1)NC1CCN(c2ccnc3cc(Cl)ccc23)C1` (stereo not given): the result was inactive.

Regarding `C#C[C@H]1O[C@@H](n2cnc3c(Nc4cc(Br)cc(C(F)(F)F)c4)ncnc32)[C@H](O)[C@@H]1O`, the outcome was inactive.

Consider `Oc1ccc(CCNc2nc(NCc3ccccc3-c3ccc(C(F)(F)F)cc3)nc(N3CCNCC3)n2)cc1`, for which the outcome was inactive.

`CCN(CCO)Cc1ccc(-c2ccc(NS(=O)(=O)c3cccc4cccnc34)cc2)cc1`: the result was inactive.

Turning to `O=C(Nc1cccc(OC2CCN(Cc3ccccc3)CC2)c1)c1ccc([N+](=O)[O-])cc1`, the result was inactive.

In the case of `O=C(Nc1ccc(-c2csc(-c3nc4ccccc4[nH]3)c2)cc1)Nc1ccsc1`, the result was inactive.

In the case of `CN(C)CCOC(=O)C1(O)CCC2CC1C2(C)C` (stereo not given), the outcome was inactive.

Take `CCN(CC)CCNc1ccnc2[nH]c3ccc(I)cc3c12`: the outcome was inactive.

Take `C(=NNc1cc(-c2ccccc2)nc2ccccc12)c1cccnc1`: the outcome was inactive.

Consider `COc1ccc2nc(-c3cc(-c4ccc(NC(=O)CN5CCOCC5)cc4)cnc3N)[nH]c2c1`, for which the outcome was inactive.

On to `Cc1cccc(C(=O)N2CCN(Cc3cccc(NC(=O)c4cccs4)c3)CC2)c1`, for which the result was inactive.

Consider `Cn1ncc2c3c(CCN4CCC(NCc5cc6c(cn5)OCC6)CC4)c(Cl)cnc3ccc21`, for which the outcome was inactive.

Take `COc1ccc(CNc2ncc(-c3ccsc3)c(-c3nccs3)n2)cc1OC`: the result was inactive.

As to `CCCC(=O)Nc1ccc(OCCN(Cc2ccccc2OC(F)(F)F)c2ccc(C(F)(F)F)c(C#N)c2)cc1`, the result was inactive.

In the case of `CC(=O)Nc1cccc(C(=O)Nc2cccc(-c3ccc(-c4nc5c(C)cccc5[nH]4)cc3)c2)c1`, the outcome was inactive.

For the compound `Cc1cc(OCCCN2CCC(NS(=O)(=O)c3cc(Br)c(Cl)s3)CC2)c2ccccc2n1`, the outcome was inactive.

Consider `Cc1ccccc1OCC(=O)Nc1ccc(-c2nc3cc4ccccc4cc3[nH]2)cc1`, for which the outcome was inactive.

As to `CCc1c(C)nc(-n2nc(C)cc2NC(=O)C(CC)c2ccccc2)[nH]c1=O` (stereo not given), the outcome was inactive.

As to `CC(C)Cn1c2ccccc2c2nc3nc(N)nc(N)c3nc21`, the outcome was inactive.

With `O=C(NC1CCN(Cc2ccc(Cl)cc2)CC1)c1cn(-c2ccccc2)nc1-c1cccnc1`, the outcome was inactive.

In another assay the target is Plasmodium falciparum protein kinase 6 (PK6, PF3D7_1337100) (UniProt Q8IDW1). Nature of the assay: PfPK6 kinase inhibitors, biochemical, TCAMS library (AID 1159586; call rule not given here). The note with it: recombinant PfPK6, Kinase-Glo ATP depletion luminescence. Background: Kinase-Glo reads ATP consumption through a luciferase reaction.
Chain of Plasmodium falciparum protein kinase 6 (PK6, PF3D7_1337100) (Q8IDW1 1-305): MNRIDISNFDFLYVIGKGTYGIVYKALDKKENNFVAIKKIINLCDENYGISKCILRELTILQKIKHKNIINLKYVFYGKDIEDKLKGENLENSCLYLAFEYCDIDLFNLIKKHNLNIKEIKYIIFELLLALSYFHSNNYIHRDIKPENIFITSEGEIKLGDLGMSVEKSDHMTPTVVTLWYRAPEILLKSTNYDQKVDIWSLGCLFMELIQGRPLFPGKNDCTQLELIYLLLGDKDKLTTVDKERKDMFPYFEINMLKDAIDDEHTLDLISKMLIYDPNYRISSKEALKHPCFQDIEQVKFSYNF
With `CN(C)CCc1coc2ccc(C(=O)Nc3ccc(-c4ccc(O)cc4)cc3)cc12`, the result was inactive.

With `CCOc1cc2c(cc1OCC)C(c1ccc(O)c(Cl)c1)NCC2` (stereo not given), the result was inactive.

As for `CN1CCN(CCCN(Cc2ccc(-c3cccc(CNC4CCCC4)c3)cc2)C(=O)/C=C/c2ccccc2)CC1`, the result was inactive.

`Cc1cc(Nc2ccc(Cl)cc2)n2nc(C(F)(F)F)nc2n1`: the result was inactive.

Take `CCNc1cc(C(=O)N[C@@H](Cc2ccccc2)[C@H](O)CNCC(C)C)cc(N2CCCC2=O)c1`: the result was inactive.

Consider `COc1ccc(C(=O)N[C@@H](CC(C)C)C(=O)N[C@H](/C=N/NC(=O)c2ccccc2)CCc2ccccc2)cc1OCCN1CCOCC1`, for which the outcome was inactive.

In the case of `Cc1cc(N[C@@H](Cc2ccccc2)C(=O)NCCCOC(C)C)nc(NCC2CCCCC2)n1`, the result was inactive.

As to `Cc1nnsc1C(=O)Nc1cccc(-c2ccc(-c3nc4ccc(C(F)(F)F)cc4[nH]3)cc2)c1`, the result was inactive.

With `CC1(C)N=C(N)N=C(N)N1OCCc1cccc2ccccc12`, the result was inactive.

As for `Cc1ccc(Cn2ncc(N3CCNCC3)c(Cl)c2=O)cc1NC(=O)Nc1ccc(-c2ccccc2)cc1`, the result was inactive.

For `Cc1cc(-c2ccc3c(c2)CCN(CCC2CCC(NC(=O)/C=C/c4ccc(F)cc4)CC2)CC3)on1` (stereo not given), the outcome was inactive.

In the case of `COc1cc(OCCCN(C)Cc2ccc(OC)c(OC)c2)ccc1NC(=O)c1cccc2c(=O)c3cccc(F)c3[nH]c12`, the outcome was inactive.

As for `O=C(Nc1cccc(CN2CCN(C(=O)c3ccccc3)CC2)c1)c1ccco1`, the outcome was inactive.

Take `COc1ccc2c(NN=Cc3ccccc3[N+](=O)[O-])cc(C)nc2c1`: the result was inactive.

Regarding `Cc1nc(-c2ccc(C#N)cc2)sc1C(=O)NCCCCN1CCC(c2ccc3c(c2OCCO)CCCC3)CC1`, the result was inactive.

Consider `Cc1nc2nc(N)nc(N)c2c(C)c1Cc1ccccc1Br`, for which the outcome was inactive.

On to `COC(=O)c1cccc(CNCc2cccc(-c3cccc(-c4nc5ccc(C(F)(F)F)cc5[nH]4)c3)c2)c1`, for which the result was inactive.

In the case of `CC(C)(C)CCN1CCC(CNC(=O)c2cc(-c3cccc(Cl)c3)cs2)C1` (stereo not given), the result was inactive.

`CC(C)(C)c1ccc(S(=O)(=O)Nc2ccccc2N2CCOCC2)cc1`: the result was inactive.

As for `CC(Cc1ccc(NC(=O)c2ccc(NCCc3ccccc3)cc2)cc1)NCCc1cccc(Cl)c1` (stereo not given), the result was inactive.

In the case of `O=C(Nc1ccccc1Oc1ccccc1)NC1CCN(c2ccnc3cc(Cl)ccc23)C1` (stereo not given), the result was inactive.

Consider `C#C[C@H]1O[C@@H](n2cnc3c(Nc4cc(Br)cc(C(F)(F)F)c4)ncnc32)[C@H](O)[C@@H]1O`, for which the result was inactive.

For the compound `Oc1ccc(CCNc2nc(NCc3ccccc3-c3ccc(C(F)(F)F)cc3)nc(N3CCNCC3)n2)cc1`, the result was inactive.

Regarding `CCN(CCO)Cc1ccc(-c2ccc(NS(=O)(=O)c3cccc4cccnc34)cc2)cc1`, the outcome was inactive.

Turning to `O=C(Nc1cccc(OC2CCN(Cc3ccccc3)CC2)c1)c1ccc([N+](=O)[O-])cc1`, the outcome was inactive.

`O=C(Nc1ccc(-c2csc(-c3nc4ccccc4[nH]3)c2)cc1)Nc1ccsc1`: the outcome was inactive.

Regarding `CN(C)CCOC(=O)C1(O)CCC2CC1C2(C)C` (stereo not given), the result was inactive.

As for `CCN(CC)CCNc1ccnc2[nH]c3ccc(I)cc3c12`, the outcome was inactive.

On to `C(=NNc1cc(-c2ccccc2)nc2ccccc12)c1cccnc1`, for which the result was inactive.

For the compound `COc1ccc2nc(-c3cc(-c4ccc(NC(=O)CN5CCOCC5)cc4)cnc3N)[nH]c2c1`, the result was inactive.

Regarding `Cc1cccc(C(=O)N2CCN(Cc3cccc(NC(=O)c4cccs4)c3)CC2)c1`, the result was inactive.

Consider `Cn1ncc2c3c(CCN4CCC(NCc5cc6c(cn5)OCC6)CC4)c(Cl)cnc3ccc21`, for which the outcome was inactive.

On to `COc1ccc(CNc2ncc(-c3ccsc3)c(-c3nccs3)n2)cc1OC`, for which the result was inactive.

As to `CCCC(=O)Nc1ccc(OCCN(Cc2ccccc2OC(F)(F)F)c2ccc(C(F)(F)F)c(C#N)c2)cc1`, the result was inactive.

For the compound `CC(=O)Nc1cccc(C(=O)Nc2cccc(-c3ccc(-c4nc5c(C)cccc5[nH]4)cc3)c2)c1`, the outcome was inactive.

Take `Cc1cc(OCCCN2CCC(NS(=O)(=O)c3cc(Br)c(Cl)s3)CC2)c2ccccc2n1`: the outcome was inactive.

On to `Cc1ccccc1OCC(=O)Nc1ccc(-c2nc3cc4ccccc4cc3[nH]2)cc1`, for which the result was inactive.

`CCc1c(C)nc(-n2nc(C)cc2NC(=O)C(CC)c2ccccc2)[nH]c1=O` (stereo not given): the result was inactive.

On to `CC(C)Cn1c2ccccc2c2nc3nc(N)nc(N)c3nc21`, for which the outcome was inactive.

Turning to `O=C(NC1CCN(Cc2ccc(Cl)cc2)CC1)c1cn(-c2ccccc2)nc1-c1cccnc1`, the result was inactive.
